Screening data (PubChem BioAssay)
The list is not random: actives were taken first. Their share in the collection is about 4%.
Rv3671c protease: inhibitors of M. tuberculosis serine protease Rv3671c; P9WHR9; inhibition, % at 5.96 µM; actives 0.048% (n = 320,000); in the data active means inhibition above about 38%;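 further: extracellular domain of Rv3671c used as enzyme; 0% = enzyme with DMSO and 100% = no enzyme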
Target sequence (P9WHR9 whole entry, looked up, the tested form may be a part): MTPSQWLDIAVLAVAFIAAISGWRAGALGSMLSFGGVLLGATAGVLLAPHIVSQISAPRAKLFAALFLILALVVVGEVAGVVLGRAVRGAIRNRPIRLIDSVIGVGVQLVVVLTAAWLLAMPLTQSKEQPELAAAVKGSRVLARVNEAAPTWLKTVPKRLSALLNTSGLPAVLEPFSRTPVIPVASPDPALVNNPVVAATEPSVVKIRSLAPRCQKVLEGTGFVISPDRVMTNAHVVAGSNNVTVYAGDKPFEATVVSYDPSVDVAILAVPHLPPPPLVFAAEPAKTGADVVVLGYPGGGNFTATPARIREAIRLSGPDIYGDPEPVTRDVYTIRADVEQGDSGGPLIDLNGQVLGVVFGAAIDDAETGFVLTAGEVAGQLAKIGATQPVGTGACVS
GDH-TPI counter-1: GDH-TPI coupled enzyme inhibition counter-screen; AID 588335; GDH-TPI coupled enzyme counterscreen, NADH absorbance; inhibition, % at 4.8 µM; actives 1.2% (n = 360,000); in the data active means inhibition above about 30%;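 further: 0% = DMSO wells and 100% = wells lacking the enzyme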
RecA intein inh: inhibitors of M. tuberculosis RecA intein splicing; cell-free RecA intein splicing, fluorescence; AID 2221; inhibition, % (no concentration beside the values); P9WHJ3; actives 0.75% (n = 290,000); in the data active means inhibition above about 30%; inconclusive means no clear call, values can overlap the other calls;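 further: 0% = vehicle wells and 100% = reference inhibitor control wells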
FBA Mtb inh: inhibitors of M. tuberculosis fructose-bisphosphate aldolase | purified M. tuberculosis FBA, fluorescence read-out | inhibition, % at 1 µM | actives 2.3% (n = 360,000) | AID 588726;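 further: 0% = vehicle and 100% = reference inhibitor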
Target sequence (P9WQA3 whole entry, looked up): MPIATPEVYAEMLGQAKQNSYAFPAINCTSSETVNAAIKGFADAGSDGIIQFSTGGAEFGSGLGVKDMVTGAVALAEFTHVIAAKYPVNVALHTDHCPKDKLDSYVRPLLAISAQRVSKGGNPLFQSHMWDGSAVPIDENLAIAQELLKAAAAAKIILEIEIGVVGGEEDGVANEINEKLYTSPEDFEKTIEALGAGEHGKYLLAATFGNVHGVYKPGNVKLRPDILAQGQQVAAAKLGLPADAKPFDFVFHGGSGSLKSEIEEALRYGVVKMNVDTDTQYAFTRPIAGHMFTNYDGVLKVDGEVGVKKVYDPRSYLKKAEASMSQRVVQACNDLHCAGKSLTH
Mtb UGM inh: Mtb UDP-galactopyranose mutase inhibition; P9WIQ1; purified UGM, fluorescence polarization probe displacement; inhibition, % at 10 µM; actives 0.06% (n = 320,000); AID 504406; in the data active means inhibition above about 10%, passing the limit was not always enough; inconclusive means no clear call, values can overlap the other calls
Mtb bLac sens: beta-lactam sensitization of Mtb H37Rv. M. tuberculosis H37Rv growth with meropenem, percent inhibition. inhibition, % at 25 µM. actives 0.27% (n = 330,000); call rule not given here;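 further: growth measured after seven days incubation then overnight dye step; 0% = bacteria only wells and 100% = bacteria with antibiotic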
Mtb FBA inh conf: confirmation of M. tuberculosis fructose-bisphosphate aldolase inhibitors; shares compounds with FBA Mtb inh; purified M. tuberculosis FBA, fluorescence read-out; inhibition, % at 1 µM; actives 78% (n = 5,600);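 further: 0% = vehicle wells and 100% = reference inhibitor wells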
GDH-TPI counter-2: GDH-TPI inhibition counter-screen for FBA inhibitors | shares compounds with FBA Mtb inh | GDH-TPI coupled enzyme counterscreen, fluorescence | inhibition, % at 1 µM | actives 81% (n = 5,600) | AID 652141; in the data active means inhibition above about 10%
The depositor's hits bear a star; i = inactive; ? = inconclusive; nt = no result given; + = active, no number. Unless noted, no stated cut-off is given here; in the data, active means inhibition above about 27%; inactive means the rest.

SMILES | Rv3671c protease | GDH-TPI counter-1 | RecA intein inh | FBA Mtb inh | Mtb UGM inh | Mtb bLac sens | Mtb FBA inh conf | GDH-TPI counter-2
Cc1cc(=O)oc2c3c4c(cc12)OCCN4CCC3 | -1.0 | 6.5 | i | 75.7* | 2.6 | 3.7 | 65.7* | 66.0*
Cc1cc(=O)oc2cc(NC(=O)C(C)Oc3ccc(F)cc3)ccc12 (centres undefined) | -6.7 | 11.0 | -2.3 | 32.9* | -3.2 | -5.8 | 177.2* | 143.7*
COC(=O)C1=CN(Cc2ccc(OC)c(OC)c2)C=C(C(=O)OC)C1c1cccc(O)c1 | 3.9 | 19.2 | nt | 110.5* | -2.7 | -9.1 | 109.4* | 81.7*
COc1cccc(N2CCN(c3ccc([N+](=O)[O-])cn3)CC2)c1 | -5.6 | 0.7 | 1.7 | -0.3 | -2.9 | -1.9 | nt | nt
Cc1ccc(NC(=S)/C(=C(\[O-])c2ccc(C)c([N+](=O)[O-])c2)[n+]2ccccc2)cc1C | -4.8 | nt | 8.1 | nt | 1.3 | -5.3 | nt | nt
Cc1c(O[C@@H]2O[C@H](CO)[C@@H](O)[C@H](O)[C@H]2O)ccc2c1oc(=O)c1ccccc12 | nt | 13.9 | 0.4 | 88.0* | -0.9 | 23.6 | 62.1* | 52.4*
CC(C)(O)[C@H](O)Cc1cc2ccc(=O)oc2cc1O[C@@H]1O[C@H](CO)[C@@H](O)[C@H](O)[C@H]1O | -1.9 | 12.7 | nt | 5.9 | 4.3 | 1.8 | nt | nt
COc1cccc2c(=O)cn[nH]c12 | -9.1 | 19.1 | -5.9 | 76.4* | 11.1* | 1.3 | 5.8 | -4.5
CCN(CC)CCNC(=O)c1cc2c(=O)n(C)c3ccccc3c2s1 | -5.7 | 11.0 | -1.8 | 70.8* | -0.7 | -16.7 | 129.1* | 86.9*
Cc1ccccc1-c1cnc(C(O)c2c(C)cccc2C)[nH]1 (centres undefined) | nt | 8.4 | nt | 0.0 | nt | nt | nt | nt
CC(C)(C)OC(=O)NCC(=O)Oc1cc2oc(=O)cc(-c3ccccc3)c2cc1Cl | -4.0 | 12.9 | -138.1 | 26.1 | 0.6 | -9.9 | nt | nt
CCN(CC)c1nc2cc(OC)ccc2cc1C#N | -4.7 | 16.7 | -21.4 | 32.2* | 3.3 | -1.6 | 50.1* | 35.4*
Cc1cc(OCC(=O)NC(Cc2c[nH]c3ccc(O)cc23)C(=O)O)c2c(C)c(C)c(=O)oc2c1 (centres undefined) | -0.7 | 2.8 | 1.7 | 32.6* | 1.7 | -4.8 | + | +
CCn1c(-c2cc(-c3ccc(OC(C)C)cc3)nc3ccccc23)n[nH]c1=S | -6.3 | 16.3 | 8.7 | 82.7* | -0.6 | 44.5 | -0.9 | 0.3
Cc1ccc(S(=O)(=O)NNC(=S)NC(=O)c2ccc([N+](=O)[O-])cc2)cc1 | -1.0 | 7.9 | 23.4 | 1.6 | 1.9 | -0.8 | nt | nt
COC(=O)c1csc(S(=O)(=O)N2CCOCC2)c1OC | 6.6 | -8.0 | 2.1 | -4.2 | -1.3 | 5.6 | nt | nt
CN(C)C1=NCC(CSC(=N)N)S1 (centres undefined) | 2.6 | -0.6 | -5.1 | 68.2* | -2.9 | 5.9 | 200.0* | 174.9*
O=C(COc1ccccc1)N1CCN(C(=O)c2ccccc2F)CC1 | -3.8 | 16.4 | 0.1 | -0.4 | 1.2 | -3.1 | nt | nt
CC(=O)OC[C@@H]1CN(Cc2ccccc2)C[C@H](n2cnc3c(N4CCOCC4)ncnc32)O1 | nt | -0.4 | nt | -1.5 | nt | nt | nt | nt
COc1ccc(CCNc2ncnc3c2[nH]c2cc(OC)c(OC)cc23)cc1OC | 8.6 | 22.8 | -2.5 | 68.1* | 0.6 | 4.8 | 112.1* | 101.1*
NC(=O)CN(c1ccc(Cl)cc1)S(=O)(=O)c1ccccc1 | 1.2 | 3.6 | 5.7 | 1.9 | 3.0 | 1.0 | nt | nt
CCn1cc(-c2ccnc3cc(C(=O)O)nn23)c(C)n1 | 3.2 | 11.9 | -12.2 | 84.1* | 0.3 | -1.0 | 76.0* | 58.1*
COc1ncccc1-c1cnc2cccnn12 | nt | 6.6 | nt | 92.0* | nt | nt | 117.2* | 100.1*
CC(C)(NC(=O)c1cc(Cl)c2ccccc2c1O)C(=O)O | 0.5 | 14.7 | -3.6 | 55.8* | 1.2 | 2.5 | 65.6* | 56.9*
O=C(O)C1CCN(C(=O)COc2ccc3c4c(c(=O)oc3c2)CCCC4)CC1 | -7.2 | 13.7 | -2.4 | 100.3* | 0.6 | 6.8 | 57.5* | 47.9*
SMILES | Rv3671c protease | GDH-TPI counter-1 | RecA intein inh | FBA Mtb inh | Mtb UGM inh | Mtb bLac sens | Mtb FBA inh conf | GDH-TPI counter-2
COC(=O)c1[nH]c2ccccc2c1Sc1ccccc1 | nt | 13.0 | 0.6 | 77.3* | -0.3 | -4.1 | 95.4* | 73.5*
COc1ccccc1CCn1cnc2c3cc(C)ccc3n(C)c2c1=O | -7.5 | -7.1 | 2.6 | 46.5* | -0.9 | ? | + | +
CN(C)C(=O)c1cccc(-c2cccc3nccn23)c1 | nt | 6.7 | nt | 40.8* | nt | nt | 87.8* | 58.5*
Cc1c(Cc2ccccc2)c(=O)oc2cc(OCC(=O)NCC(O)c3ccccc3)ccc12 (centres undefined) | 1.0 | 11.8 | 0.6 | 79.5* | 0.9 | -4.4 | + | +
Nc1ncc2c(n1)-c1ccoc1CC2 | -1.8 | 18.9 | -3.6 | 36.4* | 1.9 | 3.3 | 124.8* | 103.4*
Cc1ccc(F)cc1C(=O)N1CCCCC1c1cc(C(=O)Nc2cccc(C#N)c2)no1 (centres undefined) | nt | 5.5 | nt | 0.0 | nt | nt | nt | nt
O=C(NC1CCCCC1)C(c1ccncc1)N(C(=O)c1csnn1)c1ccccc1 (centres undefined) | 2.4 | -2.7 | -0.9 | -1.7 | -1.1 | 2.3 | nt | nt
Cc1c(OCC(=O)NCc2cccnc2)ccc2c3c(c(=O)oc12)CCC3 | -10.4 | 20.7 | -5.4 | 9.9 | -0.8 | ? | nt | nt
CCN(C(=S)Nc1cccc2ccccc12)c1ccccc1 | nt | 13.3 | nt | 29.6* | nt | nt | 57.8* | 42.6*
O=C(COC(=O)/C=C/c1ccc(Cl)cc1)NC1CC1 | -1.9 | 8.9 | nt | -0.6 | 3.3 | 2.6 | nt | nt
COc1ccc(S(=O)(=O)Nc2c(C(=O)O)[nH]c3ccc(OC)cc23)cc1 | -4.0 | 2.5 | -2.6 | 26.9* | 2.5 | -7.4 | + | +
Cc1cc(OCc2nn[nH]n2)c2c(-c3ccccc3)cc(=O)oc2c1 | 3.3 | -9.5 | 0.1 | 3.8 | 1.5 | -3.5 | nt | nt
CC(C)OCCCNC(=O)c1c(N)n(/N=C/c2ccccn2)c2nc3ccccc3nc12 | -13.7 | 13.4 | 2.1 | 1.0 | 0.7 | 3.0 | nt | nt
O=C1Nc2ncccc2OC1CCCl (centres undefined) | 4.8 | 10.4 | -1.7 | -1.5 | 1.6 | -5.6 | nt | nt
Cc1cc(C)n2nc(N)c(N=Nc3cccc(Cl)c3)c2n1 | -0.8 | 3.1 | 5.1 | -7.6 | -2.4 | 88.4 | nt | nt
CN1CCN(C(=O)c2ccc(-c3cccs3)s2)CC1 | -3.5 | 13.3 | -3.1 | 49.6* | 0.0 | 2.5 | 23.4 | 18.4*
Cc1ccccc1OCc1nc(C#N)c(N2CCCC2)o1 | 0.7 | -0.3 | 0.8 | -0.6 | 0.2 | 7.0 | nt | nt
CC(=O)Nc1cc(-c2cccc(C(=O)NCCN(C)C)c2)cn2c(-c3ccccc3)cnc12 | nt | 7.6 | nt | 2.3 | nt | nt | nt | nt
